Records with an inconclusive call do not appear. Unmarked numbers belong to inactive results. Active and inactive are the calls of the source. Calls follow the shape of the dose curve; as a rule, active = well fitted curve in the direction sought with a large enough effect; inconclusive = small, poorly fitted or top-dose-only effect, or another doubt; inactive = no such curve, though single readings can be large; an effect the other way counts as inactive or inconclusive.
Columns and labels:
[1] = Viability qHTS for spleen associated tyrosine kinase inhibitor (SYKi) naive MV4-11 cells (AID 1963823); also: nearly all actives have a fitted effect of over 40% in size
How it was run: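 CellTiter-Glo luminescence, 10 min room-temperature incubation, gave viability. Cells: naive MV4-11 (500/well), treated 72 hr at 37 C, 5% CO2.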

[2] = Viability qHTS for spleen associated tyrosine kinase inhibitor (SYKi) drug resistant MV4-11 cells (AID 1963824); also: nearly all actives have a fitted effect of over 35% in size
How it was run: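 SYK-inhibitor-resistant MV4-11 AML cells were seeded at 500 per well onto compound and cultured 72 hours (37 °C, 5% CO2). CellTiter-Glo was then added, and after 10 min at room temperature, luminescence gave viability.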

[3] = Quantitative highthroughput screen to assess conditional lethalithy of NOMO1 cells grown in Human Plasma-Like Medium with dialyzed fetal bovine serum (HPLM+ds) (AID 1963878); also: nearly all actives have a fitted effect of over 35% in size
How it was run: (§1)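 Each medium arm—HPLM with 10% dialyzed FBS, or RPMI1640 with 5 mM glucose and 10% untreated or dialyzed FBS—was screened against an 11-point, 3-fold compound titration for 48 h at 37 °C, with CellTiter-Glo luminescence as endpoint.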

[4] = Quantitative highthroughput screen to assess conditional lethalithy of P12 Ichikawa cells grown in RPMI1640 with dialyzed fetal bovine serum (RPMI+ds) (AID 1963880); conditions: Potency: P12-Ichikawa viability; also: nearly all actives have a fitted effect of over 35% in size;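 as to Viability: 100% = DMSO wells and 0% = empty wells on each plate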
How it was run: as §1

[5] = Cellular viability qHTS for adrenocortical cancer (ACC) cell line SW-13 (AID 1963989); conditions: SW-13 ACC cells viability, CellTiter-Glo, 48 h; activity (max response): stronger effect = lower value; also: nearly all actives have a fitted effect of over 65% in size;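 as to activity (max response): cells grown in serum-free medium with ITS supplement; % is scaled to controls: 0 for no effect and ±100 for the full control effect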
How it was run: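 48 h treatment, SW-13 in ITS/DMEM serum-free; doses up to 46 uM; readout CellTiter-Glo luminescence; curve fit four-parameter logistic.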

[6] = Cellular viability qHTS for adrenocortical cancer (ACC) cell line NCI-H295R (AID 1963990); also: nearly all actives have a fitted effect of over 60% in size
How it was run: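 Compound titrations (up to 46 uM final) are applied to NCI-H295R cultures for 48 h at 37C. Viable cell number is estimated by CellTiter-Glo signal, normalised to DMSO and doxorubicin controls.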
Potency is read from the fitted curve at half-maximal effect.

In the case of `Cc1ccccc1C1=CCN(C)CC1`, the Potency [1] is reported as “inactive” and the Potency [2] is reported as “inactive”.
For `C/C=C(\C)C(O)C(C)/C=C(C)/C=C/C/C(C)=C/Cc1nc(OC)c(OC)c(O[C@@H]2O[C@@H](C)[C@H](O)[C@@H](O)[C@H]2O)c1C` (stereo partly specified), the Potency [1] was 100 nM (active) and the Potency [2] was 252 nM (active).
For `N#Cc1ccccc1-c1cc(-c2ccccn2)cn(-c2ccccc2)c1=O`, the Potency [1] was “inactive” and the Potency [2] was “inactive”.
With `CC(=O)O[C@@H]1[C@@H](O)[C@H]2O[C@@H]3C=C(C)[C@@H](O)C[C@]3(CO)[C@]1(C)[C@]21CO1` the Potency [1] was 321 nM (active) and the Potency [2] was 321 nM (active).
In the case of `C[C@]12CC[C@H]3[C@@H](CCC4=C/C(=N/OCC(=O)O)CC[C@@]43C)[C@@H]1CC[C@@H]2O`, the Potency [1] is reported as “inactive” and the Potency [2] is reported as “inactive”.
In the case of `Cc1c(Cl)c(OCC(=O)N2CCN(C)CC2)nc2sc(C(=O)NC3CC3)c(N)c12`, the Potency [1] is reported as “inactive” and the Potency [2] is reported as “inactive”.
With `C=C(CO)C(=O)O[C@H]1CC(=C)[C@@H]2C[C@H](O)C(=C)[C@@H]2[C@H]2OC(=O)C(=C)[C@@H]21` the Potency [1] was 1800 nM (active) and the Potency [2] was 1610 nM (active).
For `C[C@]12CC[C@@H](O)C[C@@H]1CC[C@@H]1[C@@H]2CC[C@]2(C)C(=O)[C@@H](Br)C[C@@H]12`, the Potency [1] was 16400 nM (active) and the Potency [2] was 11600 nM (active).
In the case of `C1=C2CCCN[C@H]2[C@@H]2C[C@H]1[C@H]1CCCCN1C2`, the Potency [1] is reported as “inactive” and the Potency [2] is reported as “inactive”.
`C=CC(C)(O)CC/C=C(\C)C(=O)O[C@H]1[C@H](O)[C@@H](CO)O[C@@H](OC(=O)[C@]23CCC(C)(C)CC2C2=CCC4[C@@]5(C)CC[C@H](O[C@@H]6O[C@H](CO[C@@H]7OC[C@H](O)[C@H](O)[C@H]7O[C@@H]7OC[C@@H](O)[C@H](O)[C@H]7O)[C@@H](O)[C@H](O)[C@H]6O)C(C)(C)C5CC[C@@]4(C)[C@]2(C)CC3)[C@@H]1OC1OC(C)C(O[C@@H]2OC[C@@H](O)[C@H](O[C@@H]3OC[C@@H](O)[C@H](O)[C@H]3O)[C@H]2O)C(O)C1O` (stereo partly specified) showed a viability (% of control) [1] of 65.2% [at 9.25 µM] and a viability, % of control [2] of 77.8% [at 9.25 µM].
For `CC(=O)OC[C@]12C[C@H](OC(=O)CC(C)C)C(C)=C[C@H]1O[C@@H]1[C@H](O)C[C@@]2(C)[C@]12CO2`, the Potency [1] was 252 nM (active) and the Potency [2] was 282 nM (active).
In the case of `CCC(C)(C#N)O[C@@H]1O[C@H](CO)[C@@H](O)[C@H](O)[C@H]1O` (stereo partly specified), the Potency [1] is reported as “inactive” and the Potency [2] is reported as “inactive”.
With `CC(C)(C)c1cc(C(C)(C)C)c2c(c1)C(O)(C(F)(F)F)C(=O)O2` (stereo unspecified) the Potency [1] was “inactive” and the Potency [2] was “inactive”.
In the case of `CC[C@H](C)[C@H](NC(=O)[C@H]1CCCCN1C)C(=O)N(COC(=O)CC(C)C)[C@H](C[C@@H](OC(C)=O)c1nc(C(=O)N[C@@H](Cc2ccc(O)cc2)C[C@H](C)C(=O)O)cs1)C(C)C`, the Potency [1] is reported as 0.4 nM (active) and the Potency [2] is reported as 0.4 nM (active).
In the case of `CC(C)[C@H]1OC(=O)[C@H](Cc2ccccc2)N(C)C(=O)[C@@H](C(C)C)OC(=O)[C@H](Cc2ccccc2)N(C)C(=O)[C@@H](C(C)C)OC(=O)[C@H](Cc2ccccc2)N(C)C1=O`, the Potency [1] is reported as 3850 nM (active) and the Potency [2] is reported as 5440 nM (active).
For `CC12CCC3C(CCC4(O)CC(O)CCC34C=O)C1(O)CCC2C1=CC(=O)OC1` (stereo unspecified), the Potency [1] was 366 nM (active) and the Potency [2] was 231 nM (active).
With `C[C@@H]1C[C@@H](O)[C@]2(O)O[C@@H]3C[C@@]4(C=O)C(CC[C@@H]5C4CC[C@]4(C)[C@@](O)(C6=CC(=O)OC6)CC[C@]54O)C[C@H]3OC2O1` (stereo partly specified) the Potency [1] was 796 nM (active) and the Potency [2] was 709 nM (active).
For `CC[C@@H](C)[C@H]1C(=O)O[C@H](C(C)C)C(=O)N(C)[C@@H](C(C)C)C(=O)O[C@H](C(C)C)C(=O)N(C)[C@@H](C(C)C)C(=O)O[C@H](C(C)C)C(=O)N1C`, the Potency [1] was 5440 nM (active) and the Potency [2] was 2730 nM (active).
With `COC1C(O)C(C)OC(OC2C(CO)O[C@@H](O[C@@H]3CC4CCC5C(CC[C@]6(C)[C@@H](C7=CC(=O)OC7)CC[C@]56O)[C@@]4(C)[C@H](O)C3)C(O)C2O)C1O` (stereo partly specified) the Potency [1] was 385 nM (active) and the Potency [2] was 217 nM (active).
For `C=C(CO)C(=O)O[C@H]1C/C(C)=C/CC/C(CO)=C/[C@H]2OC(=O)C(=C)[C@H]12`, the Potency [1] was “inactive” and the Potency [2] was “inactive”.
For `Cc1ccc2c(c1)[C@H]1CN(C)CC[C@H]1N2C(=O)CSc1nnnn1-c1ccc(Cl)cc1`, the Potency [1] was “inactive” and the Potency [2] was “inactive”.
For `CC(C)(C)[C@]1(O)C[C@@H]2OC(=O)C[C@@]23C(=O)O[C@@H]2OC(=O)[C@@H](O)[C@]213`, the Potency [1] was “inactive” and the Potency [2] was “inactive”.
With `CC(=O)O[C@H]1CN2CCC1CC2` the Potency [1] was “inactive” and the Potency [2] was “inactive”.
For `O=C(Nc1ccncc1)C(=O)c1cn(Cc2ccc(Cl)cc2)c2ccccc12`, the Potency [3] was 59 nM (active).
With `N=c1c2c(-c3ccccc3)c(-c3ccccc3)n(Cc3ccccc3)c2ncn1C1CCC(O)CC1` (stereo unspecified) the Potency [4] was 16600 nM (active).
For `O=C(O)c1nn(Cc2ccc(Cl)cc2Cl)c2ccccc12`, the Potency [4] was “inactive”.
In the case of `Nc1ccccc1`, the Potency [1] is reported as “inactive”, the Potency [2] is reported as “inactive” and the activity (max response) [5] is reported as 7.78%. For the same compound, the Potency [6] was “inactive”.
With `O=C(O)c1ccc2[nH]cc(CCCCN3CC=C(c4ccccc4)CC3)c2c1` the Potency [1] was 9440 nM (active), the Potency [2] was “inactive” and the activity (max response) [5] was -1.83%. For the same compound, the Potency [6] was “inactive”.
In the case of `Cc1ccc(N=CN(C)C=Nc2ccc(C)cc2C)c(C)c1`, the Potency [1] is reported as “inactive”, the Potency [2] is reported as “inactive” and the activity (max response) [5] is reported as 9.45%. For the same compound, the Potency [6] was “inactive”.
For `Cc1ccc(S(=O)(=O)N[C@@H](CCCCN)C(=O)CCl)cc1`, the Potency [1] was “inactive”, the Potency [2] was “inactive” and the activity (max response) [5] was 15.2%. The Potency [6] was “inactive”.
For `COCC(=O)N(c1c(C)cccc1C)C(C)C(=O)OC` (stereo unspecified), the Potency [1] was “inactive”, the Potency [2] was “inactive” and the activity (max response) [5] was 0.998%. For the same compound, the Potency [6] was “inactive”.
For `COC12C(COC(N)=O)C3=C(C(=O)C(C)=C(N)C3=O)N1CC1C2N1C` (stereo unspecified), the Potency [1] was 590 nM (active), the Potency [2] was 833 nM (active) and the Potency [5] was 25100 nM (active). The Potency [6] was 15800 nM (active).
With `CN(C)NC(=O)CCC(=O)O` the Potency [1] was “inactive”, the Potency [2] was “inactive” and the activity (max response) [5] was -24.4%. For the same compound, the Potency [6] was “inactive”.
For `C[C@@H]1CC[C@@]2(OC1)O[C@H]1C[C@H]3[C@@H]4CC=C5C[C@@H](O[C@@H]6O[C@H](CO)[C@@H](O[C@@H]7O[C@@H](C)[C@H](O)[C@@H](O)[C@H]7O)[C@H](O)[C@H]6O[C@@H]6O[C@@H](C)[C@H](O)[C@@H](O)[C@H]6O)CC[C@]5(C)[C@H]4CC[C@]3(C)[C@H]1[C@@H]2C`, the Potency [1] was 1660 nM (active), the Potency [2] was 1660 nM (active) and the Potency [5] was 3550 nM (active). For the same compound, the Potency [6] was 2240 nM (active).

Reference: PubChem BioAssay (NCATS)
